Laboratory results: PubChem BioAssay (NCATS)
Records with an inconclusive call do not appear. Activity calls are given as the source filed them. Calls follow the shape of the dose curve; as a rule, active = well fitted curve in the direction sought with a large enough effect; inconclusive = small, poorly fitted or top-dose-only effect, or another doubt; inactive = no such curve, though single readings can be large; an effect the other way counts as inactive or inconclusive.

Columns and labels:
[1] = Cellular Toxicity (caspase-3) Mesangial (AID 660); settings: mesangial cells, normalized: DMSO 0%, 100 µM tamoxifen 100%; at 91.7 µM (top of the series);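 also: combined caspase 3 and 7 activity read by Caspase-Glo luminescence; cells exposed to compound for 16 h before the caspase read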
Outline: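 Concentration-response qHTS: compound-induced rise in caspase 3/7 luminescence in human mesangial cells after 16 h, normalized to DMSO and 100 uM tamoxifen controls.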

[2] = Cellular Toxicity (caspase-3) SK-N-SH (AID 661);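 also: 0% = DMSO basal and 100% = 10 µM staurosporine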
Outline: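 Caspase 3/7 activation is measured as a luminescence increase from aminoluciferin released by substrate cleavage in SK-N-SH cells after 16 hr compound treatment; values are AC50 from concentration-response curves.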

[3] = Cellular Toxicity (caspase-3) H-4-II-E (AID 663); settings: H-4-II-E rat hepatoma, scaled: DMSO 0%, 100 µM tamoxifen 100%; at 92.2 µM (top of the series);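 also: cells exposed to compound for 16 hr before readout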
Outline: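 Apoptosis induction is scored as increased luminescence from caspase 3/7 substrate cleavage in rat hepatoma H-4-II-E cells exposed to compound for 16 hr. Activity is scaled between DMSO and 100 uM tamoxifen.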

[4] = Cellular Toxicity (caspase-3) Hek293 (AID 664); settings: HEK293 caspase-3 activation, DMSO = 0%, 100 µM tamoxifen = 100%; at 92.2 µM (top of the series);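 also: cells exposed to compound for 16 h at 37 °C before readout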
Outline: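 Activation of caspase-3/7 is measured as increased luminescence from cleaved peptide-aminoluciferin substrate in HEK293 cells treated 16 hours at 37 °C. AC50 values come from Hill-equation fits of concentration-response data.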

[5] = Cellular Toxicity (caspase-3) N2a (AID 665);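 also: compound exposure lasted 16 h at 37 °C before readout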
Outline: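 Plated mouse neuroblastoma N2a cells received titrated compounds for 16 h in complete medium. Caspase activity was then detected with a peptide-aminoluciferin luminescent reagent.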

[6] = Cellular Toxicity (caspase-3) NIH 3T3 (AID 666);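 also: 0% = DMSO basal and 100% = 100 µM tamoxifen stimulation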
Outline: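 Concentration-response qHTS in NIH 3T3 mouse fibroblasts scores caspase-3/7 activation as rising luminescence after 16 hr compound exposure. Signals are scaled between DMSO-only and 100 uM tamoxifen.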

[7] = Cellular Toxicity (caspase-3) Renal Proximal Tubule (AID 667); settings: Potency: caspase-3 activation;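 also: cells exposed to compound for 16 hours at 37 °C before detection; 0% = DMSO basal and 100% = 10 µM staurosporine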
Outline: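 Luminescent caspase 3/7 signal from peptide-aminoluciferin cleavage measures apoptosis in freshly isolated rat kidney proximal tubule cells after 16 h compound exposure. Concentration-response data are normalized to DMSO and 10 uM staurosporine, and AC50 values come from Hill equation fits.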

[8] = target: Cytochrome P450 3A4 (Homo sapiens) (UniProt P08684); assay: qHTS Assay for Inhibitors and Substrates of Cytochrome P450 3A4 (AID 884); also: % is scaled to controls: 0 for no effect and ±100 for the full control effect; nearly all actives have a fitted effect of over 50% in size
Outline: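 20 nM human CYP3A4 with 25 uM Luciferin-PPXE (at KM) in 200 mM KPO4, preincubated 10 min with compound; NADPH regeneration started a 60 min RT reaction. Luciferin detected by luminescence, normalized to 57 uM ketoconazole as full inhibition.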

[9] = Cell Viability - LYMP2-001 (AID 921);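 also: 0% = DMSO only and full inhibition = tetraoctylammonium bromide control wells; nearly all actives have a fitted effect of over 70% in size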
Outline: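 CellTiter-Glo luminescence (intracellular ATP) after 24 hr compound exposure at 37 C, 2500 lymphoblastoid cells/well in complete medium. AC50 fitted with standard Hill equation; tetraoctylammonium bromide positive control.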

[10] = MultiTox-Fluor Cytotoxicity Assay - LYMP1-001 - Dead Cells (AID 946)
Outline: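 Seed 2500 LYMP1-001 cells/well, incubate 5 hr at 37 C; add compound, 16 hr at 37 C; add MultiTox-Fluor reagent, 60 min RT; read dead-cell fluorescence Ex/Em=485/520. Normalize to DMSO and 15 uM tetraoctylammonium bromide.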

[11] = MultiTox-Fluor Cytotoxicity Assay - LYMP1-001 - Live Cells (AID 947);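 also: 0% = DMSO only and full inhibition = tetraoctylammonium bromide control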
[12] = Cell Viability - LYMP1-002 - Assay at 16 hr (AID 948);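 also: 0% = DMSO alone and full effect = 92 µM tetraoctylammonium bromide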
Outline: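 LYMP1-002 human lymphoblastoid cells, 2500/well; 5 hr 37 C; cpd 16 hr 37 C; CellTiter-Glo 30 min RT; luminescence (ATP). Concentration-response, Hill-fit AC50. Pos ctrl tetraoctylammonium bromide.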

[13] = MultiTox-Fluor Cytotoxicity Assay - LYMP1-002 - Live Cells (AID 955); also: % is scaled to controls: 0 for no effect and ±100 for the full control effect
Outline: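 Cytotoxicity in the human lymphoblastoid line LYMP1-002 is measured as loss of live-cell protease activity after 16 h treatment in complete culture medium. AC50 is derived from Hill-equation fits of qHTS concentration-response data.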

[14] = MultiTox-Fluor Cytotoxicity Assay - LYMP1-003 - Dead Cells (AID 961);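 also: cells exposed to compound for 16 h at 37 °C; nearly all actives have a fitted effect of over 70% in size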
Outline: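 LYMP1-003 lymphoblastoid, 2500 cells/well, 5 hr settle then 16 hr cpd at 37 C; MultiTox-Fluor reagent 60 min RT; Ex/Em 485/520 dead-cell signal; norm. DMSO = 0%, 15 uM tetraoctylammonium bromide = 100%; Hill AC50.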

[15] = MultiTox-Fluor Cytotoxicity Assay - LYMP1-003 - Live Cells (AID 962);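 also: cells exposed to compound for 16 hours at 37 °C; 0% = DMSO only and full loss = 92 µM tetraoctylammonium bromide; cytotoxic hits lower the live-cell protease signal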
Outline: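 Cells plated at 2500 per well and incubated 5 hr; compounds added and incubated 16 hr at 37 C; MultiTox-Fluor reagent added for 60 min at room temperature; fluorescence of liberated AFC measured at 405/510 nm.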

[16] = Cell Viability - LYMP1-003 - Assay at 24 hr (AID 963);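 also: plate controls were DMSO only for no effect and tetraoctylammonium bromide positive control for full effect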
Outline: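 Acute toxicity in LYMP1-003 lymphoblastoid cells: 24 hr compound treatment at 37 C, ATP measured with CellTiter-Glo after 30 min at room temperature. AC50 derived by fitting the Hill equation to qHTS titrations.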

[17] = Cell Viability - LYMP1-003 - Assay at 40 hr (AID 964); also: % is scaled to controls: 0 for no effect and ±100 for the full control effect; nearly all actives have a fitted effect of over 60% in size
Outline: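 This qHTS cytotoxicity screen treats human lymphoblastoid cells (LYMP1-003) with compounds for 40 hr and quantifies cellular ATP via luciferase luminescence.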

[18] = Cell Viability - LYMP2-003 (AID 965);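 also: cells exposed to compounds for 24 h before reading; 0% = DMSO only and full effect = 92 µM tetraoctylammonium bromide; nearly all actives have a fitted effect of over 50% in size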
Outline: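 CellTiter-Glo luminescence (cellular ATP) after 24 h compound exposure at 37 C in complete medium; 2500 cells/well, 5 h settling beforehand. Concentration-response fitted to standard Hill equation for AC50. Tetraoctylammonium bromide served as positive control.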

[19] = MultiTox-Fluor Cytotoxicity Assay - LYMP1-002 - Dead Cells (AID 960);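 also: cells exposed to compound for 16 h at 37 °C; nearly all actives have a fitted effect of over 60% in size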
Outline: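 Acute cytotoxicity in a human lymphoblastoid line is scored as rising dead-cell protease signal after 16 hr exposure at 37 C, measured fluorometrically (485/520).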

Cytochrome P450 3A4 (Homo sapiens), sequence (P08684 whole entry, looked up): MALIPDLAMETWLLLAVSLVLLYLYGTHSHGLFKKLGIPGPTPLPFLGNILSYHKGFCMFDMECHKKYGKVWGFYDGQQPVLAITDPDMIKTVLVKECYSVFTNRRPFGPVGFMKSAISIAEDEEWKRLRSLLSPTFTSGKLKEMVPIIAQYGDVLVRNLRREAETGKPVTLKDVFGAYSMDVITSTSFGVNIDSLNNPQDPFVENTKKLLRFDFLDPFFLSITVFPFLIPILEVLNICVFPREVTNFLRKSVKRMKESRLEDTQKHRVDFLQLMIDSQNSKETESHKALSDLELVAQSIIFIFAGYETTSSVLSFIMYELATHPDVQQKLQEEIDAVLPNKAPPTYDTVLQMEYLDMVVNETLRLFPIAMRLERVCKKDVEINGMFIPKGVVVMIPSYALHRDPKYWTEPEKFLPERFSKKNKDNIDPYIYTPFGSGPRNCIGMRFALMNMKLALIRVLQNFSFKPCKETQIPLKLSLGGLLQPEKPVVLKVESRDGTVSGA

Nc1ccc(F)cc1F
inactive: caspase-3 activation [1] -0.571% | outcome [2] | caspase-3 activation [3] -0.359% | caspase-3 activation [4] 0.487% | outcome [5] | outcome [6] | Potency [7] | Potency [8] | Potency [9] | outcome [10] | outcome [11] | outcome [12] | outcome [13] | Potency [14] | Potency [15] | Potency [16] | Potency [17] | Potency [18]

NC(=S)NNC(N)=S
inactive: caspase-3 activation [1] -0.792% | outcome [2] | caspase-3 activation [3] 0.228% | caspase-3 activation [4] 1.03% | outcome [5] | outcome [6] | Potency [7] | Potency [8] | Potency [9] | outcome [10] | outcome [11] | outcome [12] | outcome [13] | Potency [14] | Potency [15] | Potency [16] | Potency [18]

NC(=O)NC(N)=O
inactive: caspase-3 activation [1] -0.43% | outcome [2] | caspase-3 activation [3] -0.188% | caspase-3 activation [4] 0.826% | outcome [5] | outcome [6] | Potency [7] | Potency [8] | Potency [9] | outcome [10] | outcome [11] | outcome [12] | outcome [13] | Potency [14] | Potency [15] | Potency [16] | Potency [17] | Potency [18]

CC(O)CC(C)O (stereo not given)
inactive: caspase-3 activation [1] 0.0132% | outcome [2] | caspase-3 activation [3] 1.09% | caspase-3 activation [4] -0.296% | outcome [5] | outcome [6] | Potency [7] | Potency [8] | Potency [9] | outcome [10] | outcome [11] | outcome [12] | outcome [13] | Potency [14] | Potency [15] | Potency [16] | Potency [17] | Potency [18]

COCCOC(=O)c1ccccc1C(=O)OCCOC
inactive: caspase-3 activation [1] 1.04% | outcome [2] | caspase-3 activation [3] 0.176% | caspase-3 activation [4] 0.308% | outcome [5] | outcome [6] | Potency [7] | Potency [8] | Potency [9] | outcome [10] | outcome [11] | outcome [12] | outcome [19] | Potency [14] | Potency [15] | Potency [16] | Potency [17] | Potency [18]

CCCCC(CC)CNCC(CC)CCCC (stereo not given)
inactive: caspase-3 activation [1] -1.31% | outcome [2] | caspase-3 activation [3] -0.122% | caspase-3 activation [4] 0.754% | outcome [5] | outcome [6] | Potency [7] | Potency [8] | Potency [9] | outcome [10] | outcome [11] | outcome [12] | outcome [13] | Potency [14] | Potency [15] | Potency [16] | Potency [17] | Potency [18]

O=[N+]([O-])c1cc(C(F)(F)F)ccc1Cl
inactive: caspase-3 activation [1] -0.64% | outcome [2] | caspase-3 activation [3] 0.0893% | caspase-3 activation [4] -0.647% | outcome [5] | outcome [6] | Potency [7] | Potency [8] | Potency [9] | outcome [10] | outcome [11] | outcome [12] | outcome [13] | Potency [14] | Potency [15] | Potency [16] | Potency [17] | Potency [18]

FC(F)(F)c1ccccc1Cl
inactive: caspase-3 activation [1] 1.05% | outcome [2] | caspase-3 activation [3] 0.997% | caspase-3 activation [4] -1.13% | outcome [5] | outcome [6] | Potency [7] | Potency [8] | Potency [9] | outcome [10] | outcome [11] | outcome [12] | outcome [13] | Potency [14] | Potency [15] | Potency [16] | Potency [17] | Potency [18]

CNc1ccc([N+](=O)[O-])cc1
inactive: caspase-3 activation [1] 0.0307% | outcome [2] | caspase-3 activation [3] 0.918% | caspase-3 activation [4] -2.51% | outcome [5] | outcome [6] | Potency [7] | Potency [8] | Potency [9] | outcome [10] | outcome [11] | outcome [12] | outcome [13] | Potency [14] | Potency [16] | Potency [17] | Potency [18]
